High-throughput results: PubChem BioAssay, several laboratories
This is a sample that favours compounds with a hit; in the whole collection about 1% have one here.
PriA SSB inh: inhibitors of Klebsiella pneumoniae PriA binding to SSB C-terminal tail; inhibition, % at 33 µM; actives 0.6% (n = 430,000); AID 1272365; AlphaScreen SSBct-PriA binding, biotinylated peptide; in the data active = inhibition mostly above about 37%, no sharp cut-off; inactive = mostly below about 20%;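 also: plate controls were negative control peptide for no effect and reference peptide for full effect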
Sa RN4220 lethal: S. aureus RN4220 growth inhibition; actives 0.33% (n = 330,000); inhibition, % (test concentration not listed); OD600, 16 h; AID 1259311; in the data active = inhibition above about 85%;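 also: plate controls were untreated cells for no effect and reference antibiotic for full effect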
ugtP null kill: compounds lethal to S. aureus RN4220 ugtP deletion mutant; actives 0.54% (n = 330,000); OD600 growth, 16 h; growth inhibition, % (concentration not given with the values); in the data active = growth inhibition above about 68%;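 also: plate controls were untreated wells for no effect and antibiotic for full effect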
* marks the source's active call; other numbers are inactive results; x = not tested or not shown; + = active, no number; ! = not active in a repeat.

SMILES | PriA SSB inh | Sa RN4220 lethal | ugtP null kill
Cc1cc(I)ccc1NC(=O)CSc1cccc2cccnc12 | 45 | x | x
Cc1cc(C)c2[nH]c(O)c(N=NC3=NC(=O)CS3)c2c1 | -4 | 5 | 10
CCCn1c2c(c(=N)c3c1CCC3)CCC2 | -7 | 3 | 9
CCOc1ccc(-n2nnnc2CNC(=O)COc2ccc(C)cc2)cc1 | -19 | x | x
CC1Oc2cc3c(-c4c(O)cc(O)c5c(O)c6c(cc45)OC(C)C(C)C6=O)c(O)cc(O)c3c(O)c2C(=O)C1C (stereo not drawn) | 3 | 98* | 98*
Cc1nc2ccccc2c(=O)n1-c1cccc(NC(=O)c2ccc(Cl)c([N+](=O)[O-])c2)c1 | 4 | x | x
CC(Oc1ccccc1)C(=O)Nc1nc(-c2ccncc2)cs1 (stereo not drawn) | -6 | 0 | -6
Nn1c(SC/C=C/c2ccccc2)nnc1-c1cccnc1 | -3 | 1 | 4
COc1ccc(/C=C/C2=CCN(C)CC2)cc1 | 4 | 2 | 9
O=C(c1ccno1)N1CCC(Oc2ncccc2Br)CC1 | -26 | x | x
O=C(Nc1nnc(-c2ccc3c(c2)OCCO3)o1)c1cccc(NS(=O)(=O)c2ccc(F)cc2)c1 | 32* | x | x
O=C1C(=O)N(CCCn2ccnc2)C(c2cccc(Br)c2)C1=C(O)c1ccc2c(c1)OCCO2 (stereo not drawn) | 4 | x | x
O=C(Cc1cccs1)NCCOc1ccc(-c2ccccc2)nn1 | -14 | x | x
Cc1cc(OC2CN(C(=O)c3ccc(Cl)cc3Cl)C2)cc(=O)n1C | 5 | x | x
COc1ccc(N2CC(NC(=O)C3CCc4nc(C)[nH]c4C3)CC2=O)cc1 (stereo not drawn) | -1 | x | x
CCn1c(C)c(C(C)=O)c(N2CCN(c3cccc(Cl)c3)CC2)nc1=S | -1 | -3 | 7
Cc1ccc(-c2c(C(=O)NN=Cc3sccc3C)nnn2-c2nonc2N)cc1 | -5 | 94* | 84
COc1ccccc1N1CCN(S(=O)(=O)c2ccc3c4c(cccc24)C(=O)N3)CC1 | 35*! | 3 | 3
CCc1ccc2c(c1)C(C)(C)C1(/C=C/c3ccco3)NC(=O)CCN21 (stereo not drawn) | 50* | x | x
c1cnc2c(OCc3cn4cccnc4n3)cccc2c1 | 43* | 7 | 1
CN(C)c1ccc2nc3ccc(=[N+](C)C)cc-3sc2c1 | 1 | 13 | -9
COC(=O)c1cc(NC(=S)Nc2cc(Cl)cc(Cl)c2)cc(C(=O)OC)c1 | -20 | 99* | 99*
Cc1ccnc(Nc2cc(NCCNC(=O)c3ccccc3C)nc(C)n2)c1 | -5 | x | x
CS(=O)(=O)N1CC(C(=O)N2CCN(CCc3ccccc3)CC2)C1 | -8 | x | x
CCc1nnc(NC(=O)c2ccc(S(=O)(=O)N(C)Cc3ccccc3)cc2)o1 | 3 | 23 | 3
SMILES | PriA SSB inh | Sa RN4220 lethal | ugtP null kill
Cc1ccc(Cn2ccc(NC(=O)c3cc(-c4ccc5c(c4)OCO5)on3)n2)cc1 | -2 | 3 | 0
CCOc1ccc(Cc2c(Cl)nc(N)nc2Cl)cc1 | -6 | -2 | -2
CS(=O)(=O)N1N=C(c2cccs2)CC1c1ccc2nccnc2c1 (stereo not drawn) | 62* | x | x
O=C(Nc1nc(-c2ccc(F)cc2F)cs1)C(c1ccccc1)c1ccccc1 | -12 | x | x
CC(C)c1ccc(CNc2cc(N3CCCC3)ccc2[N+](=O)[O-])cc1 | 23 | 7 | 1
COCCCn1c(NS(=O)(=O)c2ccc(C)cc2)c(S(=O)(=O)c2ccc(C)cc2)c2nc3ccccc3nc21 | 59* | x | x
O=[N+]([O-])c1cc(Cl)ccc1Nc1ccc(O)cc1 | 103* | x | x
Cc1nc(SC(C)c2ccccc2)[nH]c(=O)c1CC(=O)N1CCN(c2ccccn2)CC1 (stereo not drawn) | -2 | x | x
CCCCCCCCn1c(NS(=O)(=O)c2ccc(F)cc2)c(S(=O)(=O)c2ccc(C)cc2)c2nc3ccccc3nc21 | 44 | x | x
Cc1cc(C(=O)NCCn2ccc(C(F)(F)F)n2)no1 | -8 | x | x
COc1ccc(CNC(=O)N2CC(N3C(=O)CCC3=O)C2)cc1OC | -7 | x | x
O=C(Cn1cnc2c(cnn2-c2cccc(Cl)c2)c1=O)OCc1ccccc1 | -17 | x | x
Nn1c(-c2ccccc2)n[nH]c1=S | 5 | x | x
Cc1ccc(CSc2ccc(NC(=O)C3CC3)nn2)cc1 | 0 | x | x
COC(=O)N1CCc2ccc(N)cc2C1 | -6 | x | x
CC(=NNC(=S)N1CCN(c2ccccn2)CC1)c1ccccn1 | 1 | x | x
O=C(NC(=S)Nc1ccc(N2CCOCC2)cc1)c1cccc(Cl)c1Cl | -9 | 7 | 0
CC(C)(C)c1ccc(S(=O)(=O)Nc2ccc(C(=O)NCc3ccco3)cc2)cc1 | -19 | x | x
O=C1C(Br)=Cc2cccc3cccc1c23 | 17 | 83 | 92*
Clc1ccc(-c2nnc3sc(-c4ccccn4)nn23)cc1 | 48 | x | x
Cc1cccc(OCc2n[nH]c(=S)n2-c2ccccc2)c1 | -22 | 2 | 3
O=c1c2ccccc2oc2cc(-c3ccc4[nH]ccc4c3)ccc12 | -7 | 88* | 88*
COC(=O)c1cccc(NC(=S)Nc2cccc(Cl)c2C)c1 | -6 | 0 | -5
O=C(c1ccc(Cl)c(S(=O)(=O)N2CCCCCC2)c1)N1CCN(c2ccccc2F)CC1 | -14 | x | x
Cc1cc(N2CCCC2)nc(Nc2ccc(NS(=O)(=O)c3ccc(I)cc3)cc2)n1 | 44* | x | x
SMILES | PriA SSB inh | Sa RN4220 lethal | ugtP null kill
COCCn1c(SC/C=C/c2ccccc2)nc2c([nH]c3ccccc32)c1=O | -10 | x | x
COc1ccc(C)cc1S(=O)(=O)NCCn1ncccc1=O | -5 | x | x
C=C[C@]12CC[C@H](OC(C)=O)CC1=CCC1C2CC[C@@]2(C)C1CCC21OCCO1 (stereo partly drawn) | -8 | -5 | 92*
O=C(NCc1cccs1)C(=O)NC[C@@H](c1cccnc1)N1CCc2ccccc2C1 | -2 | x | x
O=C(c1ccc(Cl)s1)N1CCS[C@H]1c1ccc(F)c(Br)c1 | -15 | x | x
NC(=S)N/N=C(\c1ccccc1)c1ccccn1 | + | x | x
CCOC(=O)C(O)(NC(=O)c1cccnc1)C(F)(F)F (stereo not drawn) | 1 | 84* | 58
O=C(NCCNc1ccc(Nc2ccccn2)nn1)[C@@H]1CCCO1 | 52* | x | x
O=C(CCCc1cccs1)NCCc1c[nH]c2ccccc12 | 46* | 4 | 11
O=C(/C=C/c1ccco1)NC(=S)NNC(=O)c1cnccn1 | 66* | x | x
Cc1[nH]n(-c2ccccc2)c(=O)c1C=NNc1nncc(-c2ccccc2)n1 | 97 | 96* | 98*
Cc1ccc(-c2nc(C#N)c(N3CCCCCC3)o2)cc1 | 99* | x | x
Cc1ccc(Sc2ccc(C=NO)cc2[N+](=O)[O-])cc1 | 14 | 0 | 22
Fc1c(Cl)ccc2cccnc12 | 33 | x | x
CNS(=O)(=O)c1ccc(NC(=O)Cc2cccs2)cc1 | 45*! | x | x
N#Cc1nc(-c2ccc(Cl)cc2)oc1N1CCCCC1 | 65* | 6 | 15
Cc1nn(C)c(C)c1S(=O)(=O)N(Cc1ccsc1)C1CC1 | -2 | x | x
O=C(Nc1ccc(Cl)c(Cl)c1)ON=Cc1ccncc1 | -12 | 100* | 101*
Cc1ccc(NCCNC(=O)Nc2cccc(F)c2)nn1 | -16 | x | x
c1ccc(Nc2ccnc(Nc3ccccc3)n2)cc1 | -2 | -9 | -42
O=C(c1nnsc1S(=O)(=O)c1ccc(Cl)cc1)N1CCOCC1 | -20 | 10 | 19
Cc1ccc(-c2nc(COC(=O)c3nnn(-c4ccc(C)c(F)c4)c3C)c(C)o2)cc1 | 1 | x | x
Cc1c(-n2c(-c3cccc([N+](=O)[O-])c3)cn3c4c(=O)n(C)c(=O)n(C)c4nc23)c(=O)n(-c2ccccc2)n1C | -1 | x | x
CC(=O)Nc1ccc(NC(=O)Cn2nc(-c3cccc([N+](=O)[O-])c3)ccc2=O)cc1 | -1 | x | x
O=[N+]([O-])c1c(NCCCO)cc(Sc2nc3ccccc3s2)c2nonc12 | -15 | 87* | 101*
COc1ccccc1N1CCN(N=C/C=C/c2ccccc2[N+](=O)[O-])CC1 | x | 6 | 30
O=C(NCc1ccc([C@@H](O)c2ccco2)s1)c1ccccc1Br | -4 | x | x
